From PubChem BioAssay AID493025 (Johns Hopkins Ion Channel Center, 2011)
Hit rate of the full screen: of about 1,000 compounds, about 570 (57%) were called active. The rule behind the calls is not given here. The set was probably picked from earlier hits. This excerpt belongs to a sample that is enriched for actives.

What follows are compounds tested against Potassium voltage-gated channel subfamily KQT member 2 (Rattus norvegicus) (UniProt O88943) (assay: rat KCNQ2 potassium channel inhibitors, confirmation, cell-based, thallium flux (AID 493025;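 note: 0% = vehicle wells and values are ratio percent relative to vehicle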)). Settings: KCNQ2-expressing cells, at 10 µM, stronger effect = lower value.
Potassium voltage-gated channel subfamily KQT member 2 (Rattus norvegicus), sequence (O88943 whole entry, looked up): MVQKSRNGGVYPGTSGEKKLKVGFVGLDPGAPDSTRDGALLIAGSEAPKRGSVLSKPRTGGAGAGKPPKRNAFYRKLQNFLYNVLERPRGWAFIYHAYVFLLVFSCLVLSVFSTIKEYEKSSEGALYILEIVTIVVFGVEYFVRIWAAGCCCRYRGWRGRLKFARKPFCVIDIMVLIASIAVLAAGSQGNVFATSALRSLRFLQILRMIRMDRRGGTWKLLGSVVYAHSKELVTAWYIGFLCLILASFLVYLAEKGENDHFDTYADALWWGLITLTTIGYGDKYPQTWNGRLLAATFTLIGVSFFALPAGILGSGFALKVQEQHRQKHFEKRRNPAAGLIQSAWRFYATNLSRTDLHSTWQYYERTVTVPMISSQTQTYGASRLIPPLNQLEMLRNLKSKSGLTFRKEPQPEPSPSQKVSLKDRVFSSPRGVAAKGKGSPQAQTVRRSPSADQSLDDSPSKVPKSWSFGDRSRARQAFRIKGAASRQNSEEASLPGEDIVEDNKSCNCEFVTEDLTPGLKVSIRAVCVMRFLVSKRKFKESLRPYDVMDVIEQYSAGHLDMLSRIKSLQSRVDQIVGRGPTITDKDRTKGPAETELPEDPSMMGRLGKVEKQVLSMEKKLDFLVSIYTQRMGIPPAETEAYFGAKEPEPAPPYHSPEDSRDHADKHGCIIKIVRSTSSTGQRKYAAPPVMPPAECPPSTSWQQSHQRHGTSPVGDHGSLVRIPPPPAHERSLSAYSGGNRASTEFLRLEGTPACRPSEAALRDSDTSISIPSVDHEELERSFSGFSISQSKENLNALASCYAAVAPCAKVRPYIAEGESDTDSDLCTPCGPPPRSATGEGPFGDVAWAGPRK

Structure (SMILES)	activity change, negative = inhibition
CN(C)CC1Oc2ccccc2OC1(O)c1ccccc1 (configuration not stated)	-32% (active)
O=C(NC(c1ccc(Cl)cc1)P(=O)(Oc1ccccc1)Oc1ccccc1)OCc1ccccc1 (configuration not stated)	-23% (active)
